Among the test systems are HT29 colon; SNB-75 CNS; SNB-19 CNS; U251 CNS; PC-3 prostate; UACC-62 melanoma; LOX IMVI melanoma; SK-MEL-28 melanoma; SK-MEL-2 melanoma; EKVX NSCLC; SN12C renal; UO-31 renal; TK-10 renal; ACHN renal; CAKI-1 renal; A498 renal; CCRF-CEM leukemia; MOLT-4 leukemia; SR leukemia; SK-MEL-5 melanoma.
Holding throughout (experiment): NCI-60 one-dose screen, 48 h (100 = growth as untreated, 0 = no growth, -100 = all killed)
Holding throughout (conditions): 10 µM

About 83,000 compounds went through this panel and 20% of them were active in at least one assay; those are over-represented in the sample as a whole.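 Method: cells in 96-well plates; compound added at one concentration; 48 h incubation; percent growth measured; values under 10 scored active.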 A number with no mark means an inactive call. Active and inactive are the calls of the source.

The text below walks through data of PubChem BioAssay (NCI).

As to `C[N+](C)(C)c1ncnc2nc[nH]c12`, the growth in the experiment with HT29 colon was 104%; in the experiment with SNB-75 CNS it was 70%; in the experiment on SNB-19 CNS, 94.9%; in the experiment with U251 CNS, 93.9%; in the experiment on PC-3 prostate it was 115%; with UACC-62 melanoma it was 90.4%. Besides, the growth is 90.4% in the experiment with LOX IMVI melanoma; 108% with SK-MEL-28 melanoma; 75.8% in the experiment with SK-MEL-2 melanoma; 89.1% in the experiment with EKVX NSCLC; 108% in the experiment with SN12C renal; 84% with UO-31 renal. Moreover, the growth is 103% with TK-10 renal; 91.1% in the experiment with ACHN renal; 83% in the experiment on CAKI-1 renal; 98.3% in the experiment with A498 renal; 102% in the experiment on CCRF-CEM leukemia; 98.6% in the experiment on MOLT-4 leukemia. The growth with SR leukemia was 78.4%.

In the case of `CCN(CC)CCN1CC(=O)Nc2cc(Cl)ccc21`, the growth with HT29 colon is 112%; in the experiment on SNB-75 CNS it was 92.1%; with SNB-19 CNS, 104%; with U251 CNS, 99.7%; with PC-3 prostate, 90.8%; in the experiment with UACC-62 melanoma, 94.4%. The growth in the experiment on LOX IMVI melanoma is 102%; in the experiment with SK-MEL-28 melanoma it was 115%; in the experiment on SK-MEL-2 melanoma, 104%; in the experiment on EKVX NSCLC it was 101%; in the experiment with SN12C renal, 103%; in the experiment on UO-31 renal, 82%. Also, the growth was 114% with TK-10 renal; 104% in the experiment with ACHN renal; 87.6% with A498 renal; 101% with CCRF-CEM leukemia; 105% in the experiment with MOLT-4 leukemia; 114% in the experiment with SR leukemia.

`CCCCCCN(CCCCCC)CC(O)c1ccc2c3c(cccc13)CC2` (configuration not stated): the growth in the experiment on HT29 colon was -4.58% (active); in the experiment on SNB-75 CNS it was 120%; in the experiment with SNB-19 CNS, 82.4%; in the experiment on U251 CNS, 49.5%; in the experiment with PC-3 prostate, 51.5%; with UACC-62 melanoma, 65.2%. For the same compound, the growth was 21.4% with LOX IMVI melanoma; 71.7% in the experiment on SK-MEL-28 melanoma; 55.8% in the experiment with SK-MEL-2 melanoma; 71.5% with EKVX NSCLC; 61.4% in the experiment on SN12C renal; 32% in the experiment with UO-31 renal. For the same compound, the growth in the experiment on CAKI-1 renal is 59.6%; in the experiment on A498 renal, 24.5%; with MOLT-4 leukemia it was 53.3%; in the experiment with SR leukemia, 21.7%.

With `Cc1ccc(-c2n[nH]c(=O)c3noc(-c4ccc(C)cc4)c23)cc1`, the growth in the experiment on HT29 colon is 6.9% (active); with SNB-75 CNS it was -15% (active); with SNB-19 CNS, 56%; with U251 CNS, 27.7%; with PC-3 prostate, 28%; in the experiment on UACC-62 melanoma, 28.6%. Moreover, the growth in the experiment on LOX IMVI melanoma is 44%; in the experiment on SK-MEL-28 melanoma, 52%; with SK-MEL-2 melanoma it was 9.04% (active); with SN12C renal, 47%; with UO-31 renal it was 20.3%; with ACHN renal it was 33.9%. Also, the growth is 13.8% in the experiment on A498 renal, 17.5% in the experiment with CCRF-CEM leukemia, 44.2% with MOLT-4 leukemia and 10.2% with SR leukemia.

As for `O=C(CC(c1ccccc1)N1CCOCC1)c1ccccc1` (configuration not stated), the growth was 90.1% in the experiment on HT29 colon; 85.8% with SNB-75 CNS; 85% in the experiment on SNB-19 CNS; 80.8% in the experiment with U251 CNS; 72.1% in the experiment with PC-3 prostate; 97.2% in the experiment on SK-MEL-5 melanoma. Also, the growth in the experiment on UACC-62 melanoma is 93.6%; with LOX IMVI melanoma it was 89%; with SK-MEL-2 melanoma it was 94.7%; in the experiment with EKVX NSCLC it was 89.3%; in the experiment on SN12C renal, 88.5%; with UO-31 renal, 75.7%. In addition, the growth was 99.7% in the experiment on TK-10 renal; 103% with ACHN renal; 98.8% in the experiment with CAKI-1 renal; 79.6% with CCRF-CEM leukemia; 82.3% in the experiment with MOLT-4 leukemia; -32.7% (active) in the experiment on SR leukemia.

Consider `c1ccc(C(NC2CC3CCC2C3)c2ccccc2)cc1` (configuration not stated), for which the growth in the experiment on HT29 colon is 85.8%; in the experiment on SNB-75 CNS, 93.5%; with SNB-19 CNS it was 99%; in the experiment with U251 CNS it was 91.9%; with PC-3 prostate, 97.2%; with UACC-62 melanoma it was 87.2%. Further, the growth was 95.3% in the experiment with LOX IMVI melanoma; 110% in the experiment with SK-MEL-28 melanoma; 89.6% in the experiment with SK-MEL-2 melanoma; 96.8% in the experiment with EKVX NSCLC; 94% in the experiment with SN12C renal; 65% in the experiment on UO-31 renal. Further, the growth is 95.9% in the experiment with TK-10 renal; 87.7% with CAKI-1 renal; 116% with A498 renal; 87.6% in the experiment with CCRF-CEM leukemia; 94% in the experiment on MOLT-4 leukemia; 90.2% in the experiment on SR leukemia.

Regarding `N#CC1=C(Nc2ccccc2Cl)SC(c2ccccc2O)NC1=O` (configuration not stated), the growth in the experiment with HT29 colon is 112%; in the experiment on SNB-75 CNS it was 103%; in the experiment on SNB-19 CNS, 111%; in the experiment on U251 CNS it was 104%; in the experiment with PC-3 prostate, 96.7%; in the experiment with UACC-62 melanoma it was 103%. In addition, the growth with LOX IMVI melanoma is 97.5%; in the experiment on SK-MEL-28 melanoma it was 109%; with SK-MEL-2 melanoma it was 114%; in the experiment on EKVX NSCLC it was 108%; in the experiment with SN12C renal, 102%; with UO-31 renal, 84.5%. Moreover, the growth was 134% in the experiment on TK-10 renal; 97.7% with ACHN renal; 95.2% in the experiment with A498 renal; 99.9% in the experiment with CCRF-CEM leukemia; 104% with MOLT-4 leukemia; 123% in the experiment with SR leukemia.

Consider `NC(=S)N=Nc1c(O)c2ccccc2c2ccccc12`, for which the growth in the experiment on HT29 colon was 98.4%; in the experiment with SNB-75 CNS, 75.9%; in the experiment on SNB-19 CNS it was 38.7%; with U251 CNS, 26.1%; in the experiment on PC-3 prostate, 47.2%; in the experiment on UACC-62 melanoma it was -85.1% (active). Moreover, the growth with LOX IMVI melanoma was 1.8% (active); in the experiment with SK-MEL-28 melanoma, 35%; in the experiment on SK-MEL-2 melanoma, 89%; in the experiment on SN12C renal it was -88.7% (active); with UO-31 renal, 42.5%; with TK-10 renal, 116%. Further, the growth with ACHN renal was 60.7%; in the experiment on CAKI-1 renal, 83.5%; in the experiment on A498 renal, 101%; in the experiment on CCRF-CEM leukemia, 106%; in the experiment on MOLT-4 leukemia it was 100%.

For `O=C(Nc1ccc(OS(=O)(=O)c2ccccc2)cc1)C12CC3CC(CC(C3)C1)C2`, the growth in the experiment with HT29 colon was -19.9% (active); with SNB-75 CNS, 56.4%; in the experiment on SNB-19 CNS it was 71.8%; in the experiment with U251 CNS, 34.6%; in the experiment with PC-3 prostate, 23.6%; in the experiment on UACC-62 melanoma it was 57%. Also, the growth with LOX IMVI melanoma was 40%; in the experiment with SK-MEL-28 melanoma, 75%; in the experiment on SN12C renal it was 63.5%; in the experiment with UO-31 renal it was 44.6%; in the experiment on TK-10 renal, 68.6%; in the experiment on ACHN renal, 78.5%. Besides, the growth in the experiment on CAKI-1 renal is 54.7%; in the experiment with A498 renal, 14.4%; with CCRF-CEM leukemia, 40.2%; in the experiment on MOLT-4 leukemia it was 39.5%; in the experiment with SR leukemia it was 11.2%.
